Consider 45 compounds from the supplement of paper PMC11738630.

The test system of the experiment is Salmonella enterica serovar Typhimurium 14028s. The experiment is described as follows: approximate change in surviving CFU after surface colonization relative to water-only control (log10 CFU/mL change); higher = more surviving bacteria (less inhibition of surface colonization). The conditions noted are these: not stated (Biolog proprietary concentration), surface: plastic 96-well plate, 20-24 h at 25 °C.

`NC(=O)NC(N)=O` [Biuret]: where the note is “Biolog plate: PM3, Biolog well: A6”, the “approximate change in surviving CFU (log10)” value (from here on “approximate change … (log10)”) was -0.258.
As to `NC(=O)C[C@@H](N)C(=O)O` [D-Asparagine], the “approximate change … (log10)” value (Biolog plate: PM3, Biolog well: C4) amounted to 0.644.
Turning to `O=C(O)CCC(=O)C(=O)O` [a-Keto-Glutaric Acid], the “approximate change … (log10)” value (Biolog plate: PM1, Biolog well: D6) is 1.19.
For `OC[C@@H](O)[C@@H](O[C@@H]1O[C@H](CO)[C@H](O)[C@H](O)[C@H]1O)[C@H](O)[C@@H](O)CO` [Lactitol], the “approximate change … (log10)” value (Biolog plate: PM2, Biolog well: C3) was 1.05.
As for `OC[C@@H](O)[C@@H](O)CO` [i-Erythritol], the “approximate change … (log10)” value (Biolog plate: PM2, Biolog well: B10) was determined as 1.35.
In the case of `N[C@H](CCC(=O)O)C(=O)O` [D-Glutamic Acid], the “approximate change … (log10)” value (Biolog plate: PM3, Biolog well: C6) turned out to be 0.837.
As to `NC(=O)NC1NC(=O)NC1=O` (stereo not given) [Allantoin], where the note is “Biolog plate: PM3, Biolog well: G5”, the “approximate change … (log10)” value turned out to be 0.258.
Consider `OC[C@@H](O)[C@@H](O)[C@H](O)[C@H](O)CO` [D-Mannitol], for which the “approximate change … (log10)” value (Biolog plate: PM1, Biolog well: B11) amounted to 2.19.
`CSCC[C@H](NC(=O)CN)C(=O)O`: the “approximate change … (log10)” value (Biolog plate: PM3, Biolog well: H11) was -0.558.
With `C/C(=C/C(=O)O)C(=O)O` [Citraconic Acid], the “approximate change … (log10)” value (Biolog plate: PM2, Biolog well: E3) turned out to be 0.472.
As for `O[C@@H]1[C@@H](O)[C@@H](O)CO[C@H]1O` [L-Arabinose], the “approximate change … (log10)” value (Biolog plate: PM1, Biolog well: A2) is 0.837.
On to `NCC(=O)N[C@@H](CCC(=O)O)C(=O)O` [Glycyl-L-Glutamic Acid], for which the “approximate change … (log10)” value (Biolog plate: PM1, Biolog well: G1) came to 1.22.
For the compound `O=C(O)CC(Br)C(=O)O` (stereo not given) [Bromo Succinic Acid], the “approximate change … (log10)” value (Biolog plate: PM1, Biolog well: F6) is -0.901.
As for `OC[C@@H](O)C(O)[C@H](O)CO` [D-Arabitol], the “approximate change … (log10)” value (Biolog plate: PM2, Biolog well: B6) was 1.37.
Turning to `O=C(O)[C@H](O)[C@@H](O)C(=O)O` [L-Tartaric Acid], under “Biolog plate: PM2, Biolog well: F12”, the “approximate change … (log10)” value was determined as 0.687.
For the compound `CC(=O)CC(=O)O` [Acetoacetic Acid], the “approximate change … (log10)” value (Biolog plate: PM1, Biolog well: G7) was determined as 0.172.
For `O=C(O)C[C@@H](O)C(=O)O` [D-Malic Acid], for the setting “Biolog plate: PM1, Biolog well: G11”, the “approximate change … (log10)” value amounted to 1.05.
For the compound `CC(=O)N[C@@H]1C(O)O[C@H](CO)[C@@H](O)[C@@H]1O` (stereo partly drawn) [N-Acetyl-D-Mannosamine], the “approximate change … (log10)” value (Biolog plate: PM3, Biolog well: F1) was 0.15.
Take `O=C(CO)CO` [Dihydroxy Acetone]: the “approximate change … (log10)” value (Biolog plate: PM2, Biolog well: H9) was -4.4.
For `N[C@@H](CS)C(=O)O` [L-Cysteine], the “approximate change … (log10)” value (Biolog plate: PM3, Biolog well: A11) turned out to be 0.88.
Turning to `C[C@H](N)C(=O)NCC(=O)O` [L-Alanyl-Glycine], the “approximate change … (log10)” value (Biolog plate: PM1, Biolog well: G6) was determined as 0.966.
Take `O=C(CO)[C@@H](O)[C@H](O)[C@H](O)CO` [D-Fructose]: the “approximate change … (log10)” value (Biolog plate: PM1, Biolog well: C7) was found to be 2.4.
As to `OC[C@H]1O[C@H](OC[C@H]2O[C@H](O[C@]3(CO)O[C@H](CO)[C@@H](O)[C@@H]3O)[C@H](O)[C@@H](O)[C@@H]2O)[C@H](O)[C@@H](O)[C@H]1O` [D-Raffinose], where the note is “Biolog plate: PM2, Biolog well: D1”, the “approximate change … (log10)” value came out at 0.494.
Take `OC[C@H]1OC(O)[C@H](O)[C@@H](O)[C@H]1O` (stereo partly drawn) [D-Galactose]: the “approximate change … (log10)” value (Biolog plate: PM1, Biolog well: A6) was 1.59.
For `OC[C@H]1O[C@H](O[C@H]2O[C@H](CO)[C@@H](O)[C@H](O)[C@H]2O)[C@H](O)[C@@H](O)[C@@H]1O` [D-Trehalose], where the note is “Biolog plate: PM1, Biolog well: A10”, the “approximate change … (log10)” value was found to be 1.59.
Turning to `OC[C@@H](O)[C@@H](O)[C@H](O)[C@@H](O)CO` [D-Sorbitol], the “approximate change … (log10)” value (Biolog plate: PM1, Biolog well: B2) is 1.61.
With `O=P(O)(O)OC[C@H](O)CO` (racemic) [D,L-a-Glycerol-Phosphate], the “approximate change … (log10)” value (Biolog plate: PM1, Biolog well: B7) came out at 1.31.
Turning to `OC[C@H]1O[C@H](OC[C@H]2OC(O)[C@H](O)[C@@H](O)[C@@H]2O)[C@H](O)[C@@H](O)[C@H]1O` (stereo partly drawn) [D-Melibiose], the “approximate change … (log10)” value (Biolog plate: PM1, Biolog well: C11) came to 1.82.
Regarding `CO[C@H]1O[C@H](CO)[C@H](O)[C@H](O)[C@H]1O` [a-Methyl-D-Galactoside], the “approximate change … (log10)” value (Biolog plate: PM1, Biolog well: D8) was 1.72.
For `CO[C@@H]1O[C@H](CO)[C@@H](O)[C@H](O)[C@H]1O` [B-Methyl-D-Glucoside], the “approximate change … (log10)” value (Biolog plate: PM1, Biolog well: E8) is 1.33.
Turning to `NCC(=O)N[C@@H](CC(=O)O)C(=O)O` [Glycyl-L-Aspartic Acid], the “approximate change … (log10)” value (Biolog plate: PM1, Biolog well: F1) was determined as 0.929.
In the case of `O[C@H]1[C@H](O)[C@@H](O)[C@H](O)[C@@H](O)[C@H]1O` [myo-Inositol], the “approximate change … (log10)” value (Biolog plate: PM1, Biolog well: F3) came to 0.902.
With `O=C(O)[C@@H](O)[C@H](O)[C@H](O)[C@@H](O)C(=O)O` [Mucic Acid], the “approximate change … (log10)” value (Biolog plate: PM1, Biolog well: F8) was determined as 1.38.
Take `OCC1OC(OC2C(CO)OC(O)C(O)C2O)C(O)C(O)C1O` [D-Cellobiose]: the “approximate change … (log10)” value (Biolog plate: PM1, Biolog well: F11) was 1.2.
`O=C(O)CC(CC(=O)O)C(=O)O` [Tricarballylic Acid]: the “approximate change … (log10)” value (Biolog plate: PM1, Biolog well: G2) was 1.05.
`N#C[C@H](O[C@@H]1O[C@H](CO[C@@H]2O[C@H](CO)[C@@H](O)[C@H](O)[C@H]2O)[C@@H](O)[C@H](O)[C@H]1O)c1ccccc1` [Amygdalin]: the “approximate change … (log10)” value (Biolog plate: PM2, Biolog well: B4) stood at 0.966.
Turning to `O=C(CO)[C@@H](O)[C@H](O)[C@H](O)CO[C@H]1O[C@H](CO)[C@@H](O)[C@H](O)[C@H]1O` [Palatinose], the “approximate change … (log10)” value (Biolog plate: PM2, Biolog well: C12) amounted to 0.751.
Take `OC[C@H]1O[C@H](OC[C@H]2O[C@H](OC[C@H]3O[C@H](O[C@]4(CO)O[C@H](CO)[C@@H](O)[C@@H]4O)[C@H](O)[C@@H](O)[C@@H]3O)[C@H](O)[C@@H](O)[C@H]2O)[C@H](O)[C@@H](O)[C@H]1O` [Stachyose]: the “approximate change … (log10)” value (Biolog plate: PM2, Biolog well: D5) was 1.37.
For `O=C(CO)[C@@H](O)[C@@H](O)[C@H](O)CO` [D-Tagatose], the “approximate change … (log10)” value (Biolog plate: PM2, Biolog well: D6) is 0.859.
`O=C(CO)[C@@H](O[C@H]1O[C@H](CO)[C@@H](O)[C@H](O)[C@H]1O)[C@H](O)[C@H](O)CO` [Turanose]: the “approximate change … (log10)” value (Biolog plate: PM2, Biolog well: D7) came out at 0.88.
For the compound `CC(O)(CC(=O)O)C(=O)O` (stereo not given) [Citramalic Acid], the “approximate change … (log10)” value (Biolog plate: PM2, Biolog well: E4) turned out to be 0.687.
On to `O=C(O)c1ccc(O)cc1` [4-Hydroxy Benzoic Acid], for which the “approximate change … (log10)” value (Biolog plate: PM2, Biolog well: E7) is -0.58.
With `C[C@@H](O)CC(=O)O` [b-Hydroxy Butyric Acid], the “approximate change … (log10)” value (Biolog plate: PM2, Biolog well: E8) is -0.215.
`C=C(CC(=O)O)C(=O)O` [Itaconic Acid]: where the note is “Biolog plate: PM2, Biolog well: E11”, the “approximate change … (log10)” value was -3.95.
Take `NC(=O)CCC(=O)O` [Succinamic Acid]: the “approximate change … (log10)” value (Biolog plate: PM2, Biolog well: F10) is 0.73.
